PrP 5UTR inh – inhibition of PrP 5' UTR reporter expression. cell-based PrP 5' UTR mRNA reporter, plate reader. AID 488862. 340,000 compounds, 0.35% hits. inhibition, % (no concentration beside the values); in the data active = inhibition above about 52%; also: 0 = median of the neutral control wells
Y pestis TopoI – Y. pestis Topo-I inhibition via cleavage products; Y. pestis Topo-I cleavage product accumulation, plate reader; 360,000 compounds, 0.064% hits; AID 504884; activity, % at 10 µM; in the data active = activity above about 50%, passing the limit was not always enough
Vc quorum ag – inducers of Vibrio cholerae quorum light production without autoinducers; activation, % at 18.7 µM; 350,000 compounds, 0.16% hits; V. cholerae BH1578 lux reporter, luminescence, 6 h; in the data active = activation mostly above about 9.7%, no sharp cut-off
UGM FP inh – Mtb UDP-galactopyranose mutase inhibition; inhibition, % at 10 µM; 320,000 compounds, 0.06% hits; P9WIQ1; AID 504406; purified UGM, fluorescence polarization probe displacement; in the data active = inhibition above about 10%, passing the limit was not always enough
TcdB GH inh – TcdB glycohydrolase inhibition; P18177; TcdB glycohydrolase enzymatic assay, plate reader; inhibition, % at 9.99 µM; 350,000 compounds, 0.24% hits; AID 652162; in the data active = inhibition above about 10%
* hit, by the source's call; i = inactive; nt = no result given; + = active, no number. The list is not random: actives were taken first. Their share in the collection is about 0.65%.

SMILES	PrP 5UTR inh	Y pestis TopoI	Vc quorum ag	UGM FP inh	TcdB GH inh
CC1CCC/C(=C\c2ccc(O)cc2)C1=O (stereo not given)	-28	-7	i	1	37*
CC(C)OC(=O)c1cccc(C(=O)O)n1	-18	-3	i	-1	12*
O=C(C[C@@H]1C=C[C@@H](NC(=O)c2ccc(F)cc2)[C@@H](CO)O1)NCc1ccncn1	nt	nt	nt	nt	-11
COc1ccc(NC(=O)Cn2cnc3sc(C)c(S(=O)(=O)N4CCOCC4)c3c2=O)c(OC)c1	-1	4	0	0	15*
CCCNC(=O)N1C[C@H](O)COC[C@H]2O[C@@H](CC(=O)NCc3ccc(Cl)c(Cl)c3)CC[C@@H]21	nt	nt	nt	nt	-1
COc1cccc(-c2cnc3c(c2)C(=O)N([C@H](C)CO)C[C@@H](C)[C@H](CN(C)C(=O)CN(C)C)O3)c1	nt	nt	nt	nt	0
CCCC(=O)Nc1ccc(Cc2ccc(NC(=O)CCC)c(C(=O)O)c2)cc1C(=O)O	-3	9	0	11*	1
COc1ccccc1-c1ccc([C@@H]2[C@@H](CO)N(C(=O)CN(C)C)[C@H]2C#N)cc1	nt	nt	nt	nt	0
COc1ccc(C2(CNC(=O)c3ccc(OC)c([N+](=O)[O-])c3)CCCCC2)cc1OC	-6	-2	1	4	12*
CN1c2ccc(-c3ccccc3)cc2[C@H]2[C@H](CCN2C(=O)CN2CCOCC2)[C@H]1CO	nt	nt	nt	nt	14*
CCOC(=O)Nc1ccc(OC(=O)Oc2ccc(NC(=O)OCC)cc2)cc1	3	6	-1	nt	12*
COc1ccccc1N(CC(=O)NCCSc1ccccc1)S(=O)(=O)c1ccccc1	-28	57*	i	-2	2
O=C(C(Sc1ccccc1)c1ccccc1)N1CCN(c2ccccc2F)CC1 (stereo not given)	3	55*	i	-1	nt
COc1ccc(NC(=O)Nc2nc(C)cc(C)n2)c(OC)c1	-8	-4	-1	3	11*
COc1ccc(S(=O)(=O)Nc2ccc3c(c2)C(=O)N([C@@H](C)CO)C[C@H](C)[C@@H](CN(C)C(=O)Nc2ccc(F)cc2)OCCCC[C@@H](C)O3)cc1	nt	nt	nt	nt	1
CCc1ccccc1NC(=O)CN1CCN(CC(=O)NCc2ccc(Cl)cc2)CC1	2	16	-1	0	14*
COCCCNc1nc(=S)[nH]c2cc(OC)c(OC)cc12	-27	0	-10	-1	nt
COc1ccc(Cc2nnc3n2N=C(c2cc4ccccc4o2)CS3)cc1OC	7	54*	-6	1	nt
COC(=O)/C=C/c1ccccc1S(=O)(=O)N(Cc1ccccc1)Cc1ccco1	-22	57*	-2	-1	nt
COc1ccc(N2CCN(C(CNC(=O)c3ccc4c(c3)OCO4)c3cccnc3)CC2)cc1 (stereo not given)	-17	-5	+	-2	nt
CC(=O)N1[C@@H]2c3ccc(-c4ccncc4)c(=O)n3C[C@@H]2[C@@H](CO)[C@@H]1C(=O)NC1Cc2ccccc2C1	nt	nt	nt	nt	1
COc1cccc(-c2cnc3c(c2)C(=O)N([C@@H](C)CO)C[C@@H](C)[C@H](CN(C)Cc2ccc(F)cc2)O3)c1	nt	nt	nt	nt	-1
CCOc1ccccc1C(=O)NCC(=O)NNC(=O)c1cccc(S(=O)(=O)Nc2ccc(OC)cc2)c1	-5	7	536*	1	3
CCCn1c(SCC(=O)N2CCN(c3ccccc3)CC2)nc2ccccc2c1=O	-5	17	-3	1	nt
Clc1ccc(CSC(Cn2ccnc2)c2ccc(Cl)cc2Cl)cc1 (stereo not given)	-1	57*	i	-2	0
SMILES	PrP 5UTR inh	Y pestis TopoI	Vc quorum ag	UGM FP inh	TcdB GH inh
CCOc1ccc(NS(=O)(=O)c2ccc(C(=O)NCC(c3ccco3)N3CCCCC3)cc2)cc1 (stereo not given)	nt	20	-6	nt	1
CNC(=O)C[C@@H]1CC[C@@H]2[C@H](COc3ccc(NS(=O)(=O)c4ccccc4C)cc3C(=O)N2C)O1	nt	nt	nt	nt	15*
O=C(C[C@@H]1CC[C@H]2[C@@H](COC[C@H](O)CN2S(=O)(=O)c2cccc(F)c2)O1)Nc1ccccc1	nt	nt	nt	nt	0
O=C(N[C@@H]1CC[C@@H](CCNC(=O)C2CCC2)O[C@@H]1CO)c1ccncc1	nt	nt	nt	nt	0
Cc1noc(C)c1S(=O)(=O)Nc1cccc2c1O[C@H](CN(C)C(=O)Nc1ccccc1)[C@H](C)CN([C@H](C)CO)C2=O	nt	nt	nt	nt	0
CC(C)(Oc1ccc(Cl)cc1)C(=O)NC1CCSC1=O (stereo not given)	-14	-1	0	-1	1
Cc1ccccc1S(=O)(=O)N1[C@H](C#N)[C@H](c2ccc(-c3ccccc3)cc2)[C@@H]1CO	nt	nt	nt	nt	-1
COCCn1c(NC(=S)NC(=O)C2CC2)cc(=O)[nH]c1=O	-6	-11	-3	-2	23*
C[C@@H](NC(=O)C[C@@H]1CC[C@@H](NC(=O)CN2CCOCC2)[C@H](CO)O1)c1ccccc1	nt	nt	nt	nt	0
C=C(C(=O)c1ccccc1)C(CC(=O)c1ccccc1)c1ccccc1 (stereo not given)	-5	-5	0	0	nt
O=C(O)C1=C[C@H](c2ccc3c(c2)Cc2ccccc2-3)C[C@H](OCCCCO)O1	nt	nt	nt	nt	2
COc1cc(/C=C(/NC(=O)c2ccccc2)C(=O)Nc2ccc(O)cc2)c([N+](=O)[O-])cc1OC	-35	-13	-1	-1	13*
COc1ccc2c3c([nH]c2c1)[C@@H](CO)N(C(=O)c1ccccc1)CC31CCN(C(=O)CC2CC2)CC1	nt	nt	nt	nt	3
CC1=C/C(=C\C=C(C#N)C#N)N(C)c2ccccc21	-10	-3	-1	1	1
O=C(O)C[C@H]1c2ccccc2S(=O)(=O)N1C1CCCCC1	-4	5	i	0	1
COc1cc(/C=N/NC(=O)c2nnn(-c3nonc3N)c2C(C)C)ccc1O	-20	-7	0	-2	13*
COc1ccccc1NS(=O)(=O)c1ccc(C(=O)NCC(c2ccco2)N2CCCCC2)cc1 (stereo not given)	-15	2	-13	nt	1
CCOC(=O)c1c(=O)n(O)c2ccc(OC)cc2[n+]1[O-]	-8	1	i	15*	nt
CN(C)CC(=O)Nc1ccc2c(c1)[C@@H]1C[C@H](CC(=O)NC3CCCC3)O[C@H](CO)[C@@H]1O2	nt	nt	nt	nt	0
O=S(=O)(O)c1cc(O)c2c(O)c(N=Nc3cc(Cl)ccc3O)c(S(=O)(=O)O)cc2c1	-3	65*	i	4	nt
Fc1ccc(Oc2ccc3nnc(C(F)(F)F)n3n2)cc1	-9	-4	0	-1	0
O=C(C[C@H]1CC[C@@H](NC(=O)CCN2CCCCC2)[C@H](CO)O1)NCc1ccc(Cl)c(Cl)c1	nt	nt	nt	nt	-1
CC[C@@]1(O)C(=O)OCc2c1cc1n(c2=O)Cc2cc3c(N)cccc3nc2-1	31	0	i	1	0
CCNC(=O)[C@@H]1[C@@H](CO)[C@@H]2Cn3c(ccc(-c4cccc(C(=O)N(C)C)c4)c3=O)[C@H]1N2	nt	nt	nt	nt	-1
COc1ccc(OC)c2[nH]c(C(=O)N/N=C/c3ccccc3O)cc12	13	-30	-1	1	1
C[C@@H](NC(=O)C[C@H]1C=C[C@H](NC(=O)Cc2ccccn2)[C@H](CO)O1)c1ccccc1	nt	nt	nt	nt	-1

From PubChem BioAssay
